ELG1 repair inh: inhibitors of ELG1-dependent DNA repair in HEK293T cells; 330,000 compounds, 2.3% hits; Potency, µM (series often up to 46.1 µM), inactives show at the highest dose activity change, negative = inhibition, usual class: inhibitors; AID 504467; HEK293T ELG1-luciferase reporter, luminescence, 16 h; DNA damage induced by 5-fluorouridine; note: potency is the fitted concentration of half-maximal effect; nearly all actives have a fitted effect of over 55% in size
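Quantitative HTS, concentration-response format. 2,000 cells/well co-treated with 5-fluorouridine and compound, 16 hr in 5% CO2 at 37 °C; ONE-Glo luminescence read after 30 min.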
HT1080-NT tox: kills 2HG-producing HT-1080-NT fibrosarcoma cells; HT-1080-NT fibrosarcoma viability, CellTiter-Glo ATP luminescence, 48 h; Potency, µM (highest dose often 46.1 µM), without a hit: at the top dose activity, negative = less viability, most hits filed as cytotoxic; 360,000 compounds, 1.6% hits;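 note: NT is the 2HG producing partner of a matched IDH1 knockdown line; potency is the fitted concentration of half-maximal effect; 0% = DMSO-treated cells and -100% = media-only wells without cells; nearly all actives have a fitted effect of over 55% in size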
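Read-out is CellTiter-Glo luminescence after 10 minutes at room temperature, following 48 hours' compound treatment of HT-1080-NT cells (750 cells/well, RPMI, 5% FBS, 37 degrees C).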
IL1B secr inh: inflammasome signaling inhibition, IL-1 beta readout. activity change, % at 57.5 µM. THP-1 LPS/ATP IL-1B secretion, AlphaLISA, 16 h; hits give low values. 360,000 compounds, 4.7% hits; in the data active = activity change below about -50%; inconclusive = mostly about -30% to -49%
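THP-1 cells pretreated 1 hr with compounds (up to 57.5 uM final), then stimulated with LPS (250 ng/mL final) plus ATP (1.25 mM final); secreted IL-1B measured by AlphaLISA after 16 hr, decreased signal indicating inhibition.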
TDP1 cell noCPT: qHTS for Inhibitors of human tyrosyl-DNA phosphodiesterase 1 (TDP1): qHTS in cells in absence of CPT; AID 686978, 2013; 420,000 compounds, 15% hits; DT40 Tdp1-/- hTDP1 cells, no CPT, ATP luminescence, 48 h; Potency, µM (doses to about 46.2 µM), without a hit: at the top dose activity change, negative = growth inhibition, actives largely listed as inhibitors; note: potency is the fitted concentration of half-maximal effect; nearly all actives have a fitted effect of over 55% in size
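Stably hTDP1-transfected Tdp1-null chicken DT40 cells were treated with library compounds minus camptothecin and grown for at least 48 hr at 37 °C, after which cellular ATP was quantified by luminescence.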
HT1080 IDH1KD tx: kills HT-1080 cells with IDH1 knockdown; HT-1080 IDH1 knockdown viability, ATP luminescence, 48 h; Potency, µM (highest dose often 46.1 µM), for inactives: at the top dose activity, negative = toxicity, most hits filed as cytotoxic; 360,000 compounds, 2% hits; AID 686971;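 note: potency is the fitted concentration of half-maximal effect; 0% = DMSO wells and -100% = cell-free medium wells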
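Assay cells: HT-1080 with IDH1 knockdown, 750 per well, RPMI/5% FBS. Exposure: 48 h at 37 °C following 2 h pre-incubation. Read: CellTiter-Glo luminescence; fitted concentration-response, curve class assigned.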
DT40 TDP1 CPT: DT40-hTDP1 cell growth loss with CPT. 420,000 compounds, 12% hits. Potency, µM (titrated, usually from 46.2 µM), without a hit: top-dose activity change, negative = growth inhibition, hits mostly inhibitors. chicken DT40 Tdp1-/-;hTDP1 cells + 20 nM CPT, ATP luminescence, 48 h; note: potency is the fitted concentration of half-maximal effect; nearly all actives have a fitted effect of over 55% in size
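Chicken DT40 Tdp1-/- cells complemented with human TDP1, 400 cells/well, exposed to compounds plus 20 nM camptothecin for at least 48 h at 37 C; viability read as ATP content by CellTiter-Glo luminescence.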
Active calls of the source: *; i = inactive; ? = inconclusive; . = no result shown; [ ] = remark or other dose. Only some compounds are listed: those with a hit (about 19% of all), similar ones and a draw of the others. Unless noted, calls come from the whole dose curve; as a rule, active = well fitted curve in the direction sought with a large enough effect; inconclusive = small, poorly fitted or top-dose-only effect, or another doubt; inactive = no such curve, though single readings can be large; an effect the other way counts as inactive or inconclusive. Unless noted, % is set by controls: 0 for no effect and ±100 for the full control effect.

SMILES | ELG1 repair inh | HT1080-NT tox | IL1B secr inh | TDP1 cell noCPT | HT1080 IDH1KD tx | DT40 TDP1 CPT
O=C(Cc1nc2ccccc2[nH]c1=O)c1ccccc1 | ? | -4% | -72* | -18% | -4% | -6%
COc1ccc(N(CC(=O)Nc2ccccc2Cl)S(=O)(=O)c2ccc(C)cc2)cc1OC | -23% | -4% | ? | -13% | -7% | -20%
CCOC(=O)N1CCN(C2CCCN(C(=O)c3cccc(N(C)C)c3)C2)CC1 (stereo not drawn) | 14% | 4% | 32 | ? | 3% | -24%
N#Cc1nc(-c2ccco2)oc1N1CCCC1 | ? | 3% | 3 | -1% | 0% | 5%
COc1ccc(CCNc2nc(-c3cccnc3)cs2)cc1OC | ? | 8% | -11 | ? | -1% | ?
Cc1cccc(CNC(=O)Cc2ccc(NC(=O)N3CCCCc4ccccc43)cc2)c1 | . | . | . | 16µM* | . | ?
CC(=O)COC(=O)CCc1nc2ccccc2[nH]c1=O | 5% | 14% | -10 | -3% | 20% | -7%
Cc1cc(C)c(NC(=O)CCN2C(=O)c3ccccc3S2(=O)=O)c(C)c1 | 1% | 19% | -20 | 2% | 16% | -5%
Cn1c(=O)c2c(nc(NCc3cccnc3)n2Cc2ccccc2Cl)n(C)c1=O | -1% | 11% | -20 | ? | 5% | ?
Cc1ccc(S(=O)(=O)NCc2ccc(C(=O)NCCCN3CCC(Cc4ccccc4)CC3)cc2)cc1 | ? | ? | -65* | -7% | ? | 6%
COCCC(=O)N1CCC(Oc2ccc(C(=O)N3CCCCC3CCO)cc2)CC1 (stereo not drawn) | ? | 7% | i | -6% | 2% | 4%
CC(C)(C)[C@H]1C=C(C(=O)Nc2ccccc2)O[C@@H](OCCCCO)C1 | . | 2% | -14 | ? | 7% | ?
COc1ccc(-c2noc(N3CCC(C(=O)Nc4ccc(C)c(F)c4)CC3)n2)cc1OC | . | . | . | 16µM* | . | ?
O=C1C(C2=C(O)c3ccccc3C2=O)=Nc2ccccc21 | 19% | -27% | -93* | 15µM* | ? | 10µM*
Cc1sc2nc(CSc3ccccc3)nc(N3CCN(C)CC3)c2c1C | -29% | ? | . | 16µM* | ? | ?
Cc1ccc(-c2cccc(C3CC=CC4C3C(=O)N(Cc3ccccc3)C4c3ccc4ccccc4c3)c2)cc1 (stereo not drawn) | 10% | -1% | 45 | 13µM* | -2% | 18µM*
Cc1cc(C(=O)NCCC2=CCCCC2)c(C)o1 | ? | 5%[9.24 µM] | -25 | 18µM* | ? | ?
O=C1CC(c2ccc(F)cc2)C(n2cncn2)C(O)=C1C1NCCc2ccccc21 (stereo not drawn) | 7% | 4% | 6 | -9% | 20% | 0%
Cc1cc2nc(-c3cccc(NC(=O)CSc4ccc(Cl)cc4)c3)oc2cc1C | . | . | . | ? | . | 16µM*
CCCC(=O)C1=C(O)C(C(=O)OC)C(C)(C)CC1=Nc1cccc2ccccc12 (stereo not drawn) | ? | ? | -4 | 23µM* | ? | ?
O=C(COc1ccccc1)NC1CCCc2ccccc21 (stereo not drawn) | -8% | -1% | 5 | -28% | 2% | 15%
CCOP(=O)(OCC)c1nc(-c2ccccc2Cl)oc1N1CCOCC1 | -2% | ? | 6 | -15% | 13% | 4%
CCC(=O)N1CCc2cc(Br)cc(S(=O)(=O)CCC(=O)Nc3ccc(Cl)cc3)c21 | . | . | . | -24% | . | -16%
COc1ccc2nc(NC(=O)c3nc(SCc4ccccc4F)ncc3Cl)sc2c1 | . | . | . | -1% | . | 9%
Cc1ccc(C(=O)OCC(=O)Nc2sccc2C(N)=O)cc1NC(=O)c1ccco1 | 8.2µM* | -1% | -5 | 6.5µM* | -6% | ?
SMILES | ELG1 repair inh | HT1080-NT tox | IL1B secr inh | TDP1 cell noCPT | HT1080 IDH1KD tx | DT40 TDP1 CPT
COCOCCn1cc(CN2CCS(=O)(=O)N(Cc3ccc(-c4ccc(C)cc4)cc3)C(C(C)C)C2=O)nn1 (stereo not drawn) | . | -2% | 3 | ? | 4% | ?
O=c1c2sc3nc(N4CCOCC4)c4c(c3c2ncn1-c1ccccc1)CCCC4 | ? | -9% | -60* | ? | -3% | ?
COc1ccccc1NS(=O)(=O)c1cc(-c2cc(C)no2)ccc1OC | 10% | -15% | 31 | -14% | -28% | -13%
COc1ccc(C(=O)C2CCN(C(=S)NCCc3ccccc3)CC2)cc1 | 5% | 0% | 26 | -22% | -2% | -5%
CCc1nc(SCC(=O)Nc2nc3c(s2)CCCC3)c2ccccc2n1 | ? | -23% | -86* | 13µM* | -9% | 18µM*
Cc1ccc(C(=O)Sc2cccccc2=O)cc1 | ? | ? | -97* | 0.52µM* | 1.6µM* | 0.73µM*
CCc1ccccc1NC(=O)C(CCSC)NS(=O)(=O)c1ccc2c(c1)oc(=O)n2C (stereo not drawn) | . | . | . | -11% | . | 24%
Cc1ccc(OCCNC(=O)C(C)SCC(=O)Nc2ccc(F)cc2)cc1 (stereo not drawn) | ? | -1% | -5 | 0% | -1% | -17%
CCCCCCSc1ccc([C@H]2N[C@@](CC(C)C)(C(=O)OC)[C@H]3C(=O)N(C)C(=O)[C@@H]23)cc1 | 13% | -13% | ? | ? | -8% | ?
CCOc1ccc(NC(=O)COC(=O)C23CC4CC(CC(C4)C2)C3)c([N+](=O)[O-])c1 | 1% | 1% | 12 | ? | -3% | 18µM*
CCN1CCN(Cc2c(O)ccc3oc(C)c(C(=O)Nc4ccc(OC)c(Cl)c4)c23)CC1 | . | . | . | ? | . | 23µM*
COc1cccc(/C=N/NC(=O)c2cc3c(OC)cccc3[nH]2)c1OC | -27% | 4% | -20 | 7.3µM* | 15% | -19%
O=C(NCc1ccc(Cl)cc1)[C@@H]1CCCN1S(=O)(=O)c1ccc(Cl)cc1 | -16% | 5% | -8 | ? | 4% | ?
CCN(CC)S(=O)(=O)c1ccc(N2CCN(CCOc3ccc(OC)cc3)CC2)nc1 | -8% | -21% | -23 | 21µM* | -5% | 18µM*
CCOc1ccccc1CNC(=O)CCCn1nc(C)c2sc3ccccc3c2c1=O | . | . | . | ? | . | -21%
CC1C(c2ccccc2)N(C)C(c2ccccc2)C(C)C1(O)C#Cc1ccccc1 (stereo not drawn) | 3% | -7% | -65* | 10µM* | ? | 9.2µM*
O=C(Nc1nc2cc3c(cc2s1)OCCO3)c1ccc(N2C(=O)CCC2=O)cc1 | ? | 0% | 9 | -19% | 2% | 2%
O=C(Nc1ccnn1C1CCN(C(=O)c2cccc(Cl)c2)CC1)C1CCOC1 (stereo not drawn) | 1% | 28% | 11 | -8% | 3% | -1%

High-throughput results: PubChem BioAssay, National Center for Advancing Translational Sciences (NCATS)
